Percent Effect data for 39 compounds are collected here from ChEMBL document CHEMBL3988442, “University of Dundee, Small-Polar-MMV Screening Library” (2021).

The target in the assay is Shiga toxin 2 (Escherichia coli O157:H7) (UniProt P09385+P09386). The assay is described as follows: E. coli 0.157:H7 Shiga Toxin SOP - stx2 screening assay. Type of assay: functional. Further details: scale not given: direction of the effect not stated beside the values. The settings on record: 30 µM.
Consider `CC(CNC(=O)c1ccccc1Oc1cccnc1)N(C)C` (centres undefined), for which the Percent Effect was -5.12%.
As for `O=C(CCCOc1ccc(F)cc1)N1CCCC(n2cccn2)C1` (centres undefined), the Percent Effect is 7.54%.
Consider `N#Cc1ccc(CNCC(C(=O)N2CCOCC2)c2ccccc2)cc1` (centres undefined), for which the Percent Effect is -26%.
The same measure for `COCCn1ccc(=O)c(OCC(=O)Nc2ccccc2)c1C`: -38%; for `CC(=O)Nc1nc(C2CCN(C(=O)c3cccnc3)CC2)cs1`: -3.89%; for `COCCN1C(=O)CC(N2CCN(c3ccc(F)cc3)CC2)C1=O` (centres undefined): -24.6%.
For `CCOc1ncccc1NC(=O)c1cc(C)c(C)s1`, the Percent Effect was determined as 3.75%.
The result for `CCc1nc(COc2ccc(OCc3cnn(C)c3)cc2)no1` reads -31%; that for `COCCc1noc(CN2CCc3nn(C(C)C)c(=O)cc3C2)n1`, 19.6%; that for `NC[C@H]1CC[C@H](C(NC(=O)c2ccccn2)c2ccccn2)CC1` (some centres undefined), 17%.
On to `O=C(NCC1CC1)C1CCC2(CCN(C(=O)c3ccccn3)CC2)O1` (centres undefined), for which the Percent Effect worked out at 1.47%.
The result for `CC(C)(C)C(=O)N1CCCC1c1nc(O)cc(-c2ccccn2)n1` (centres undefined) reads 5.71%.
The same measure for `CCOc1ccc(N(CC(=O)c2ccccc2)C2=NCCCCC2)cc1`: -5.46%.
In the case of `Cn1c(C2CC2)nc2c1CCN(CC(=O)Nc1nncs1)C2`, the Percent Effect is -9.76%.
Turning to `O=C(NCCNc1ncccn1)C1CC(=O)N(CC(F)(F)F)C1` (centres undefined), the Percent Effect was 20.8%.
The same measure for `O=C(N1CCCC1)N1CCN(CC2CC2)c2ncccc2C1`: -4.59%; for `Cc1noc([C@@H]2CC[C@@H]3[C@@H](CCN3S(=O)(=O)c3cccnc3)O2)n1`: -18.4%; for `Cc1cc(C[S+]([O-])CC(=O)Nc2c(C)cccc2C)no1` (centres undefined): 17%.
Regarding `CCOC(C)c1nc(CN2CCNCC2)cs1` (centres undefined), the Percent Effect was -12.7%.
The result for `CC(NCc1ccncc1)c1cc(F)ccc1N1CCN(C)CC1` (centres undefined) reads -4.73%; that for `CN(C)C(=O)CNC(=O)Nc1cccc(Cl)c1SC(F)F`, -5.26%.
The result for `COc1c(C2CCCN2C(=O)Cc2c(C)noc2C)c(C)nn1C` (centres undefined) reads 6.14%; that for `CCC(C)(NCC(=O)Nc1ccccc1)c1nc(C)cs1` (centres undefined), 15.8%.
The result for `CC(=O)c1cccc(OCCCC(=O)N(C)Cc2ccccn2)c1` reads -20%.
For `Cc1ccc(O)c(CNC2CCc3nc(C(C)C)nn3C2)n1` (centres undefined), the Percent Effect turned out to be 1.45%.
For the compound `c1ncn(Cc2cnc3n2CCN(Cc2ccsc2)CC3)n1`, the Percent Effect is -2.1%.
With `CCc1cc(NCC(O)CN2CCCCC2)n2ncnc2n1` (centres undefined), the Percent Effect was -8.11%.
The same measure for `O=C(CC1CN(Cc2ccccc2)CCO1)Nc1ccccc1F` (centres undefined): -0.0564%.
The same measure for `COc1ccc(C)cc1C(C)NC(=O)NCCCn1cncn1` (centres undefined): -12.9%; for `CCc1nccn1C1CCCN(C(=O)c2cn3cccnc3n2)C1` (centres undefined): 5.72%.
The result for `Cc1nc(CN2CCC(N(C)Cc3noc(C(C)C)n3)C2)cs1` (centres undefined) reads -23.4%; that for `O=C([C@H]1CCCO1)N1CCc2ncnc(NC3CC3)c2CC1`, -32%.
For `O=C([C@H]1C[C@H]2OCC[C@H]2N(CCc2ccccc2)C1)N1CCCCO1`, the Percent Effect is 6.49%.
The result for `Cn1c(CC2CCS(=O)(=O)C2)nnc1SCCOc1cccc(Cl)c1` (centres undefined) reads -13%; that for `O=S(=O)(NC1=NCN(CCc2cccs2)CN1)c1ccccc1`, -12.6%.
The result for `O=C(NCCc1c[nH]cn1)c1ccc2c(c1)C(=O)N(C1CC1)C2=O` reads -47.1%; that for `Cc1nc(CN2CCCC2c2c(C)nn(C)c2Cl)no1` (centres undefined), 18.6%.
The same measure for `NC(=O)C1CCN(C(=O)CCn2ccc3cc(Br)ccc32)CC1`: 12.4%; for `CCc1noc(CN2CCCN(C(N)=O)CC2)n1`: 5.08%.
